Reference: PubChem BioAssay AID1942 (Johns Hopkins Ion Channel Center, 2009)
The whole screen tested about 2,400 compounds, of which about 580 (24%) were called active.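 How the source made its calls: active means activity change at or above the mean plus 3 SD of buffer wells without dofetilide, per plate; inactive means the rest.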 Not all results are given here.

Molecular target: Potassium voltage-gated channel subfamily KQT member 2 (Rattus norvegicus) (UniProt O88943)
Test: rat KCNQ2 channel activation by compounds alone, confirmation, counter-screen for hERG block protector project, cell-based, CHO, FluxOR thallium flux (AID 1942);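 further: normalized value minus buffer-control mean plus three SD of buffer wells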
Settings: CHO-KCNQ2 cells, FluxOR thallium flux fluorescence; at 10 µM; hits give high values

Chain of Potassium voltage-gated channel subfamily KQT member 2 (Rattus norvegicus) (O88943 whole entry, looked up): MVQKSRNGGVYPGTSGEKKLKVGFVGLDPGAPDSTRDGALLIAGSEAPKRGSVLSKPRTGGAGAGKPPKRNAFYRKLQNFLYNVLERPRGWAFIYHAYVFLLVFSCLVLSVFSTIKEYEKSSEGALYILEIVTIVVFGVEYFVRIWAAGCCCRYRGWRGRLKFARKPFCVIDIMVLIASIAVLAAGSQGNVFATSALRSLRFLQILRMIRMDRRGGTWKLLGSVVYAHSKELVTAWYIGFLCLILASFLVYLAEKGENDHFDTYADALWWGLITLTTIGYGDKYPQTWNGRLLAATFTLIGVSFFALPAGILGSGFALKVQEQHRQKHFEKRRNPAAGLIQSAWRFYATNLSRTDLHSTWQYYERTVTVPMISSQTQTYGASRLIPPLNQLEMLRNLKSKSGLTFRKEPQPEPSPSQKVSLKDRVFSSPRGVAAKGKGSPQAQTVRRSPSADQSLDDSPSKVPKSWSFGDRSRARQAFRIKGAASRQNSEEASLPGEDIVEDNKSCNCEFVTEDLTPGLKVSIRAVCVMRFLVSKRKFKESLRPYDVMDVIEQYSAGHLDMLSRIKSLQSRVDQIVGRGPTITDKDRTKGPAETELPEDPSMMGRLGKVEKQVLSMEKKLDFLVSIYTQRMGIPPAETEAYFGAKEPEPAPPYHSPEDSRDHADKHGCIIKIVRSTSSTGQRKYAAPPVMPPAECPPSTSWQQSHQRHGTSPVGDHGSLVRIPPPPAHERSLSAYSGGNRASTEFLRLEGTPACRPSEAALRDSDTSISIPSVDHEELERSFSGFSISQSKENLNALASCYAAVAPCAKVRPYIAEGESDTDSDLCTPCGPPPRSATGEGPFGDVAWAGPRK

| SMILES | activity change, less the hit threshold |
| --- | --- |
| O=C(CCC(=O)N1CCN(S(=O)(=O)c2ccccc2)CC1)c1cccs1 | -13.6% (inactive) |
| Nc1nonc1C(=O)N1CCCC1 | -21% (inactive) |
| CCCc1cc(C(=O)NNC(=S)Nc2cccc(C)c2)cs1 | -16.5% (inactive) |
| CCOc1ccc2nc(/N=C/c3c(C)[nH]n(-c4ccc(C)cc4)c3=O)sc2c1 | 102% (active) |
| CN(C)c1ccc(NC(=O)CCCc2ccccc2)cc1 | 0.2% (active) |
| O=C(COC(=O)c1cc[n+]([O-])cc1)Nc1cc([N+](=O)[O-])ccc1Cl | -11.7% (inactive) |
| O=C(NCc1cccnc1)c1ccc(NS(=O)(=O)c2ccc(F)cc2)cc1 | -4.9% (inactive) |
| CSc1nc(=S)cc(C)[nH]1 | -1.9% (inactive) |
| CCSc1nc2c(c(=O)[nH]1)C(c1ccc(C)cc1)C1=C(CCCC1=O)N2 (stereo unspecified) | -8.9% (inactive) |
| COc1ccccc1C(=O)Nc1ccc(C(=O)N2CCCC2)cc1 | -7.2% (inactive) |
| COc1ccc(C(=O)NNC(=O)C(=O)Nc2ccc(C)cc2)cc1 | 22.4% (active) |
| CC(=O)Nc1nc2c(F)cccc2s1 | -18.4% (inactive) |
| c1ccc(OCc2nn3c(Cn4cnc5ccccc54)nnc3s2)cc1 | -20.8% (inactive) |
| CCC1=NN(C(=O)c2ccc(Cl)cc2)C(O)(c2ccccc2)C1 (stereo unspecified) | -23.9% (inactive) |
| COCCCn1c(=S)[nH]c2c(sc3ccccc32)c1=O | -11.4% (inactive) |
| COc1ccc(CS(=O)(=O)CC2(O)CCN(C(=O)c3cccc(C(F)(F)F)c3)CC2)cc1 | -25.4% (inactive) |
| COc1cccc(C(=O)Nc2cccc(-c3ccc(N4CCOCC4)nn3)c2)c1 | -17.8% (inactive) |
| CCN(CCCn1c(=S)[nH]c2ncccc2c1=O)c1ccccc1 | 10.4% (active) |
| Cc1ccc(-c2n[nH]c(=S)nc2-c2ccc(C)cc2)cc1 | -7.1% (inactive) |
| C[C@@H]1CCCCCCCCCCC1=O | -18% (inactive) |
| COc1ccc(C(=O)NC(=S)N(Cc2ccccc2)Cc2ccccc2)cc1 | 28.4% (active) |
| Oc1ccc(/C=N/Nc2nccnc2Cl)c(O)c1 | 6.2% (active) |
| Cc1ccc(-n2c(=O)c3cc4c(=O)n(-c5ccc(C)c(C)c5)c(=O)c4c(C(=O)c4ccc(C(=O)O)cc4)c3c2=O)cc1C | -9.5% (inactive) |
| CCC(=O)Nc1cc(=O)[nH]c2ncnn12 | -13.1% (inactive) |

| SMILES | activity change, less the hit threshold |
| --- | --- |
| COc1ccc(C(=O)Nc2ccccc2C(=O)O)cc1Cl | -8.6% (inactive) |
| C=CCN(CC=C)C(=S)NC(=O)c1ccc([N+](=O)[O-])cc1 | 48.5% (active) |
| COc1ccc(N2CCN(C(=S)Nc3cccc(OC)c3)CC2)cc1 | -8.3% (inactive) |
| CCOC(=O)N1CCN(C(=O)CSc2nnc(-c3ccccc3OC)o2)CC1 | -10.3% (inactive) |
| COc1ccc(NC(=O)CCN2C(=O)C3C4C=CC(C4)C3C2=O)cc1 (stereo unspecified) | -21.1% (inactive) |
| C=CCNC(=S)Nc1sc2c(c1C(=O)OCC)CC(C)(CC)OC2 (stereo unspecified) | 15.9% (active) |
| Cc1cccc(NC(=S)N/N=C2/CCCCc3ccccc32)c1 | -20.4% (inactive) |
| CCOc1ccc(NC(=S)NS(=O)(=O)c2cc(Br)ccc2OCC)cc1 | 35.9% (active) |
| CC(C)(C)OC(=O)NCCCC(CCCNC(=O)OC(C)(C)C)C(=O)O | -22.6% (inactive) |
| COc1ccc(NC(=O)C2CC3CCC2C3)c(OC)c1 (stereo unspecified) | 15.8% (active) |
| c1ccc2oc(-c3nn4c(Cn5cnc6ccccc65)nnc4s3)cc2c1 | -19.1% (inactive) |
| C=CCc1cc(Cl)ccc1OCCOCCN(C)C | -18.7% (inactive) |
| Cc1ccc(/C=C(\NC(=O)c2ccccc2)C(=O)N2CCCCC2)cc1 | -24.3% (inactive) |
| O=C(N/N=C\c1coc2ccccc2c1=O)c1ccco1 | -15.7% (inactive) |
| COCC(=O)N(Cc1ccco1)c1nnc(C2CCOC2)s1 (stereo unspecified) | -22.7% (inactive) |
| O=C1OCCC1Sc1nc2ccccc2c(=O)n1Cc1ccc(F)cc1 (stereo unspecified) | -2% (inactive) |
| COc1cccc(-c2nnc(Nc3nc4c(F)cccc4s3)o2)c1 | 13.2% (active) |
| Cc1cccc(N=Cc2cc(Br)cc(Cl)c2O)c1 | 30.4% (active) |
| CCCCNC(=O)N1CCCC(C(=O)c2cc(C)c(OC)c(C)c2)C1 (stereo unspecified) | -22.8% (inactive) |
| COc1ccc(CCNC(=O)C2CCCN(S(C)(=O)=O)C2)cc1 (stereo unspecified) | -23.4% (inactive) |
| CCOc1ccc(C(=O)N(CN2CCCC2=O)c2ccc(C)cc2)cc1 | 21.8% (active) |
| O=C(COc1ccc(Cl)cc1Cl)Nc1cccnc1 | -20.4% (inactive) |
| O=C(CCSCCc1ccccn1)Nc1cccc([N+](=O)[O-])c1 | -11.2% (inactive) |
| Cc1c(/C=C2\SC(=O)N(CC(=O)Nc3ccc4c(c3)OCO4)C2=O)c2ccccc2n1C | -15.7% (inactive) |

| SMILES | activity change, less the hit threshold |
| --- | --- |
| CCC1(C(=O)O)NC(c2cc(OC)ccc2O)C2C(=O)N(Cc3ccccc3)C(=O)C21 (stereo unspecified) | -9.2% (inactive) |
| C=CCn1c(O)c(N=NC(=S)Nc2ccc(OC)cc2)c2ccccc21 | 25% (active) |
| COc1ccc(-c2csc(NC(=S)NC(=O)c3ccco3)n2)cc1 | -0.4% (inactive) |
| COc1ccc(C(=O)N2CCN(Cc3ccc4c(c3)OCO4)CC2)cc1[N+](=O)[O-] | -19.3% (inactive) |
| COc1ccc(C(=O)NC(=S)N(C)C2CCCCC2)cc1Br | 0.5% (active) |
| O=C(Nc1cccc2[nH]ncc12)c1ccc(F)cc1 | -24.7% (inactive) |
| COc1ccc(N2CC(C(=O)OCC(=O)Nc3ccccc3C)CC2=O)cc1 (stereo unspecified) | -5.6% (inactive) |
| Cc1ccccc1C(=O)Nc1nc(=S)ss1 | 58.6% (active) |
| O=C1CCN(S(=O)(=O)c2ccc(Cl)cc2)CCN1 | -21.6% (inactive) |
| Cc1ccccc1OCC(=O)NNC(=O)c1ccc2c(=O)n3c(nc2c1)CCC3 | -15.4% (inactive) |
| NC(=O)[C@@H]1CCCN1Cc1nc(Cc2ccccc2Cl)no1 | -17.5% (inactive) |
| O=C(Cc1ccc(Cl)cc1)Nc1cccc(-c2nnc(-c3ccco3)o2)c1 | -13.4% (inactive) |
| Cc1ccc(C(=O)NC(=S)N(C)C2CCCCC2)cc1Br | 2.9% (active) |
| O=C(N/N=C/c1ccsc1)C1CC1 | -15.9% (inactive) |
| O=C(NC(=S)Nc1nc2ccccc2s1)c1cccs1 | 7.1% (active) |
| Cc1cccc(C)c1NC(=S)NC(=O)c1ccc(Br)o1 | 66.5% (active) |
| CCC1(c2ccccc2)NC(=S)N(c2ccc(C)c(C)c2)N1 (stereo unspecified) | 111% (active) |
| COC(=O)c1ccc(C2C(C#N)=C(N)Oc3cc(O)ccc32)cc1 (stereo unspecified) | -8.7% (inactive) |
| Cc1ccc(NC(=S)c2nc3ccccc3s2)cc1 | -9.6% (inactive) |
| CC(C)Oc1cccc(C(=O)NC(=S)N2CCN(c3ccc(C(F)(F)F)cc3[N+](=O)[O-])CC2)c1 | -12.3% (inactive) |
| Cn1c(=O)c2sccc2n(Cc2cccc(Br)c2)c1=O | -20.7% (inactive) |
| Cn1nnnc1Sc1ncnc2scc(-c3ccc(F)cc3)c12 | -21.3% (inactive) |
| C#CCN1C(=O)S/C(=C\c2ccc(-c3ccc(C(=O)O)cc3C)o2)C1=O | -20.3% (inactive) |
| COc1cc(C(=S)N2CCOCC2)ccc1OC(=O)c1ccc([N+](=O)[O-])cc1[N+](=O)[O-] | -27.5% (inactive) |

| SMILES | activity change, less the hit threshold |
| --- | --- |
| COc1cc(NS(=O)(=O)c2ccc(NC(=S)Nc3ccccc3)cc2)nc(OC)n1 | -20.8% (inactive) |
| Cc1ccc(NC(=O)c2cc(-c3ccc4c(c3)OCO4)on2)cc1 | -8.6% (inactive) |
| COCCCNC(=O)CC(NS(=O)(=O)c1ccc(F)cc1)c1ccc(OC)cc1 (stereo unspecified) | -22.5% (inactive) |
| COc1cccc(N2CC(C(=O)Nc3nnc(SCC(=O)NCC4CCCO4)s3)CC2=O)c1 (stereo unspecified) | -12.6% (inactive) |
| Oc1c(Cl)cc(Cl)cc1/C=N/c1ncn[nH]1 | 23.9% (active) |
| O=C(O)CNC(=O)c1ccc(NC(=O)/C(=C/c2ccccc2)NC(=O)c2ccco2)cc1 | -25.9% (inactive) |
| CC1=CC(=O)C(C(C)C)=CC1=NC(=O)c1ccc(C)cc1 | -15.5% (inactive) |
| O=C(CN1C(=O)CSCC1=O)Nc1ccc2c(c1)OCO2 | -7.1% (inactive) |
| C/C(=C/CCC(C)C1CCC2(C)C3CCC4C(C)(C)C(=O)CCC4(C)C3=CCC12C)C(=O)O (stereo unspecified) | -17.4% (inactive) |
| COc1cccc(C(=O)CC(=O)C(=O)Nc2ccc(C)cc2Cl)c1 | 10.8% (active) |
| Nc1ccc(Cl)c(NC(=O)c2cccs2)c1 | -12.3% (inactive) |
| CCn1c(O)c(N=NC2=NC(=O)CS2)c2cc(C)ccc21 | -10.5% (inactive) |
| Cc1ccc(S(=O)(=O)N(C)C)cc1NC(=S)NC(C)CCCC(C)C (stereo unspecified) | -25.5% (inactive) |
| COc1cccc2sc(Nc3nc(-c4ccccn4)cs3)nc12 | 20.3% (active) |
| COc1ccc(C(=O)NC(=S)N2CCC(C)CC2)cc1 | -13.2% (inactive) |
| COc1cc(CNn2nnnc2N)ccc1OCC(=O)NC(C)(C)C | -20% (inactive) |
| O=C(NN1C(=O)C2C(c3ccccc3)C=CC(c3ccccc3)C2C1=O)c1ccncc1 (stereo unspecified) | -42.5% (inactive) |
| O=C(Nc1ccc(NC(=O)C2CC2)nc1)c1cccs1 | -16.2% (inactive) |
| COc1cccc2cc(-c3nc4ccccc4[nH]3)c(=O)oc12 | -23.9% (inactive) |
| CCOC(=O)c1c(N2C(=O)Nc3ccccc3N2O)n[nH]c1-c1cccc(Cl)c1 | -9.4% (inactive) |
| Cc1nc2c(C(=O)NCCc3ccccc3)c[nH]n2c(=O)c1Cl | -7.3% (inactive) |
| Cc1ccc(C)c(NC(=O)CCN2C(=O)[C@@H]3Cc4ccccc4CN3C2=O)c1 | -23.4% (inactive) |
| CCOc1cc(-n2ncc(C#N)c2N)nc(SC)n1 | -21.7% (inactive) |
| O=C(CCN1C(=O)/C(=C\C=C\c2ccccc2)SC1=S)Nc1ccc(C(=O)O)cc1 | -12.3% (inactive) |
